# A selection: hits, their analogues and other compounds. The true share with any hit is near 2.5%.
# Cruzain inh noDet = blocks cruzain activity in detergent-free assay | purified cruzain, Z-FR-AMC fluorescence, no detergent | 200,000 tested, 2.3% active | P25779 | Potency, µM, without a hit: max response, negative = inhibition, most hits filed as inhibitors;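 further: plate controls were enzyme without inhibitor for no effect and buffer without enzyme for full effect; nearly all actives have a fitted effect of over 40% in size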
# Target sequence (P25779 123-467 limits assumed): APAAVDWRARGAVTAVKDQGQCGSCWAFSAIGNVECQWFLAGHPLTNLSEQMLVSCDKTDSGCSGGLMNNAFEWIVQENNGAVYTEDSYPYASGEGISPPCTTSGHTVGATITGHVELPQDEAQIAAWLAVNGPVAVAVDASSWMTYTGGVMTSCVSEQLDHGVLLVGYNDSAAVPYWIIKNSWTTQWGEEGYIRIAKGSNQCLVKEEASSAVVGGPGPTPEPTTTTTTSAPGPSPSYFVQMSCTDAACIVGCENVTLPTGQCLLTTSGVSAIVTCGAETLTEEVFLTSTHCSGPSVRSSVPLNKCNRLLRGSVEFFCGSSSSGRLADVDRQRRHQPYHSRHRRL
#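 Purified cruzain at 1.5 nM, pre-incubated 15 min with compound at room temperature in 100 mM sodium acetate pH 5.5, 5 mM DTT, 0.00005% Triton X-100. Reaction started with 2 uM Z-FR-AMC; AMC fluorescence increase over 60 s gives rate.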
# Cruzain inh Det = cruzain (T. cruzi) inhibition with detergent; Potency, µM, for the others: max response, negative = inhibition, usual class: inhibitors; 200,000 tested, 0.43% active; purified cruzain, Z-FR-AMC fluorescence, 0.01% Triton; P25779;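 further: plate controls were neutral wells for no effect and buffer without enzyme for full effect; nearly all actives have a fitted effect of over 40% in size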
#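 Z-FR-AMC hydrolysis (2 uM substrate) by cruzain (1.5 nM) monitored kinetically at ex 360/em 450 nm after 15 min room-temperature compound exposure; 0.01% Triton X-100, pH 5.5, 5 mM DTT.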
# Papain counter = counter-screen for cruzain inhibitors: papain inhibition | purified papain, Z-FR-AMC fluorescence cleavage | 410 tested, 41% active | Potency, µM, without a hit: max response, negative = inhibition, usual class: inhibitors | AID 2161 | shares compounds with Cruzain inh Det;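 further: 0% = no-compound wells and -100% = no-enzyme wells; nearly all actives have a fitted effect of over 35% in size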
# Target sequence (P00784 whole entry, looked up): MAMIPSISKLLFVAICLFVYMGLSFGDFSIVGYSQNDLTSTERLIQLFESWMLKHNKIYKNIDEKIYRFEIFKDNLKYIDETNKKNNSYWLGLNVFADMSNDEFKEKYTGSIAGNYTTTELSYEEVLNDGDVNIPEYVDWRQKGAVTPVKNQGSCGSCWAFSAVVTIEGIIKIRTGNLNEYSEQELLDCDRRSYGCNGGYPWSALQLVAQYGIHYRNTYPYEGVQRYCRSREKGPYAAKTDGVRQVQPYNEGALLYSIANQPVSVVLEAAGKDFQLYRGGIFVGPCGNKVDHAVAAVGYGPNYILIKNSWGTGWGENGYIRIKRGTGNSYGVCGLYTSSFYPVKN
# The depositor's hits bear a star; u = inconclusive; x = no result given. The call rests on the fitted dose curve; in most records, active means well fitted curve in the direction sought with a large enough effect; inconclusive means small, poorly fitted or top-dose-only effect, or another doubt; inactive means no such curve, though single readings can be large; an effect the other way counts as inactive or inconclusive. Potency means the concentration at half of the fitted maximal effect.
SMILES,Cruzain inh noDet,Cruzain inh Det,Papain counter
COc1ccccc1CNc1ccnc(-c2ccoc2)n1,-2%,-2%,x
O=c1cc(-c2cccc(Br)c2)nc(-c2ccccc2F)o1,10µM*,8.9µM*,1%
CC(=O)c1cccc(NCc2ccccc2-c2nnc(-c3ccccc3)o2)c1,2%,-2%,x
COc1ccc2[nH]c(=O)c(CN(Cc3nnnn3Cc3ccco3)C3CCCCC3)cc2c1,7.9µM*,7.1µM*,-42%
O=C(CCN1C(=O)/C(=C/C=C/c2ccccc2)SC1=S)Nc1nccs1,3.2µM*,-1%,-6%
Cc1cc(C)c(NC(=O)COC(=O)/C=C/c2cccc(C(F)(F)F)c2)c(C)c1,0%,-6%,x
S=C(NC1CCCCC1)N(CCc1nc2ccccc2[nH]1)C1CCCC1,11%,13µM*,7%
O=c1oc2ccc(Br)cc2cc1-c1csc(-c2ccc(Cl)cc2)n1,-6%,2%,x
CNc1oc(Cc2ccccc2)nc1S(=O)(=O)c1ccc(Cl)cc1,10µM*,10µM*,-12%
O=c1oc2ccccc2cc1-c1csc(Cc2nc(-c3ccc(Br)cc3)cs2)n1,3.2µM*,2%,20%
CCc1cc(=O)[nH]c(SCc2nc(-c3ccc(C(F)(F)F)cc3)no2)n1,12%,1%,x
N=C(N)SCCc1ccncc1,3%,-1%,x
N#Cc1ccc(NC(=O)COC(=O)CNC(=O)C2CCCCC2)cc1,4µM*,4µM*,-17%
CC(C)CCNC(=O)C1CCN(C(=O)N2CCOc3ccc(Cl)cc32)CC1,1%,-3%,x
CN1C2CC(OC(=O)C(CO)c3ccccc3)C[C@@H]1[C@H]1OC21 (some centres undefined),9%,-1%,x
CN(C)CCCc1c[nH]c2ccccc12,-4%,6%,x
O=C(COC(=O)/C=C/c1ccc(OC(F)F)cc1)Nc1ccc(S(=O)(=O)N2CCCC2)cc1,-1%,-3%,x
COc1ccc(CN(C(=O)CSc2nnc(-c3ccccc3C)o2)c2ccc(F)cc2)cc1,-9%,-5%,x
COc1ccc(C2Nc3ccccc3C(=O)N2Cc2ccco2)cc1COc1ccc([N+](=O)[O-])cc1 (centres undefined),u,0%,x
CCc1ccc2[nH]c(=O)c(CN(Cc3ccccc3)Cc3nnnn3Cc3ccccc3)cc2c1,x,x,-11%
Cn1nc(-c2ccccc2F)c2cc(C(=O)NCCc3ccc(Cl)cc3)sc21,u,-1%,x
O=C(N/N=C\c1ccccc1O)c1ccccc1O,32µM*,-10%,7%
COCCCNC(=O)c1sc2nc(C)c(C(=O)Nc3ccc(C)cc3C)c(-c3ccccc3Cl)c2c1N,u,-9%,x
CC(C)OC(=O)c1cccc(NC(=O)Cn2nnc3sc4c(c3c2=O)CCCC4)c1,12%,-3%,x
COc1ccccc1CN(Cc1cc2cc3c(cc2[nH]c1=O)OCCO3)Cc1nnnn1Cc1ccco1,u,-11%,x
SMILES,Cruzain inh noDet,Cruzain inh Det,Papain counter
CCc1ccc(C(=O)COC(=O)CNC(=O)C2CCCCC2)cc1,x,x,-21%
Cc1ccc2nc(Cl)c3cc(C(=O)N(C)C4CCCCC4)sc3c2c1,-12%,-3%,x
Cc1cccc(OCC(=O)NCc2ccncc2)c1C,-1%,-3%,x
N#Cc1ccc(-c2cccnc2)nc1SCC(=O)Nc1sc2c(c1C#N)CCC2,-1%,3%,x
CCc1ccc(NC(=O)Cn2c(SCc3ccc(C)cc3)nc3ccncc32)cc1,x,x,-3%
CC1(C)Cc2c(C#N)c(N3CCN(C(=O)c4ccco4)CC3)nc(-c3ccco3)c2CS1,16µM*,28µM*,3.5µM*
COc1ccc(NC(=O)c2nn(C34CC5CC(CC(C5)C3)C4)cc2[N+](=O)[O-])cc1,-1%,-4%,x
O=C(CNC(=O)C1CCCCC1)OC(C(=O)c1ccccc1)c1ccccc1 (centres undefined),x,x,3%
CN(C)c1ncnc2ccc(-c3ccccc3C(F)(F)F)cc12,6%,-2%,x
CCOc1ccc(-c2cc3nc(C4CCN(C(=O)OC(C)(C)C)CC4)c(C(=O)Nc4c(C)cccc4C)cn3n2)cc1,-21%,-9%,x
Cc1oc(=O)c(NC(=O)c2cccc(Cl)c2)cc1C(=O)c1ccccc1,0.63µM*,1.3µM*,-5%
CC1(C)Cc2c(C#N)c(N3CCN(C(=O)c4ccco4)CC3)nc(Cc3ccccc3)c2CO1,14%,-1%,x
COc1ccc(Cl)cc1NC(=O)Cn1nnc2sc3c(c2c1=O)CCC(C(C)(C)C)C3 (centres undefined),6%,0%,x
S=C(c1ccc(-c2cccc(Cl)c2)o1)N1CCOCC1,-14%,-25%,x
CCCCCOC(=O)CSc1nc2sc3c(c2c(=O)n1-c1ccccc1)CC(C)(CC)OC3 (centres undefined),-7%,-7%,x
COc1ccc(-c2nc(-c3ccc(Br)o3)no2)cc1,-21%,6%,x
Cc1ccc2c(c1[N+](=O)[O-])C(=O)c1ccccc1C2=O,2%,6%,x
COc1cc2c(cc1OC)n(CC(=O)c1ccc(C)cc1)c(=O)n1nc(CCn3nc(C)cc3C)nc21,-14%,3%,x
COc1ccc2cc(CNc3ccc(C)cc3)c(=O)n(CC(=O)Nc3ccc(OC)c(Cl)c3)c2c1,u,-2%,x
CCOC(=O)c1c(-c2ccccc2)csc1NC(=S)NC,-3%,-14%,x
COc1cccc(OC)c1-c1nn2c(-c3n[nH]c4c3CCC4)nnc2s1,x,x,16µM*
Cc1cc(C)cc(NS(=O)(=O)c2ccc3[nH]cc(C(=O)NCCc4ccccc4)c(=O)c3c2)c1,u,-2%,x
O=C(CNC(=O)C1CCCCC1)OCC(=O)c1ccc([N+](=O)[O-])cc1,x,x,16µM*
CCNc1nc(C#N)nc(Nc2ccccc2)n1,x,x,5.6µM*
CCc1ccccc1NC(=O)Cn1cc(S(=O)(=O)N2CCCC2)c(S(=O)(=O)N2CCCC2)c1,-2%,-2%,x
SMILES,Cruzain inh noDet,Cruzain inh Det,Papain counter
COC(=O)c1cnn2c(C)c(Cc3c(C)cc(C)cc3C)c(C)nc12,23%,0%,x
CCc1ccc(Cn2nnc(C(=O)Nc3ccc(C)cc3)c2N)cc1,u,4%,x
COC(=O)CCC(C)C1CCC2C3C(O)C[C@@H]4CC(O)CC[C@@]4(C)C3CC(O)[C@]12C (some centres undefined),u,0%,3%
CCS(=O)(=O)N1CCc2cc(C(=O)Nc3cc(C(F)(F)F)ccc3Cl)ccc21,-1%,-3%,x
N#CCSc1nc2scc(-c3cccs3)c2c(=O)n1CCc1ccccc1,16µM*,7%,10%
C[C@H](CCC(=O)O)[C@H]1CC[C@@H]2[C@@H]3[C@@H](O)C[C@H]4C[C@@H](O)CC[C@@]4(C)[C@H]3CC[C@@]21C,u,-7%,4%
COc1cccc(-c2cc(C(=O)Nc3ccc4c(c3)OCCO4)c3ccccc3n2)c1,u,-7%,x
COc1ccc(-c2csc(-c3c(N)c(C(=O)c4ccccc4)n4ccccc34)n2)cc1OC,-12%,-3%,x
CCOCC(=O)O,-4%,6%,x
CC(=O)N1CCN(C(=S)c2ccc(-c3ccc(Cl)cc3)o2)CC1,u,8.9µM*,16µM*
NC(=O)C(OC(=O)CNC(=O)C1CCCCC1)c1ccccc1 (centres undefined),x,x,13µM*
O=C(CCS(=O)(=O)c1cc(Br)cc2c1N(C(=O)C1CC1)CC2)N1CCN(c2cccc(C(F)(F)F)c2)CC1,-1%,1%,x
O=C(Nc1ccc(Cl)cc1)Nc1ccc(N2CCCC2)c(S(=O)(=O)Nc2ccccc2Cl)c1,u,-1%,x
O=C(CNC(=O)C1CCCCC1)OCC(=O)c1cccc(Cl)c1,x,x,14µM*
CCOc1ccc(-c2cc3nc(C4CCN(C(=O)OC(C)(C)C)CC4)c(C(=O)O)cn3n2)cc1,u,-24%,32µM*
CC(C)CC(=O)O/N=C1\C(=O)N(c2ccccc2)c2ccccc21,2.5µM*,0.63µM*,1.1µM*
CCN(CC)c1ccc(-c2nn3c(-c4n[nH]c5c4CCC5)nnc3s2)cc1,0%,-2%,x
